This note sets out measurements from PubChem BioAssay (NCATS).

Structures are written as SMILES. Several values for one entry are separate records, joined by “and”; a condition that tells them apart may be missing. Identical values can stand only once. Results filed as inconclusive are left out. Activity calls are given as the source filed them. Unless noted, the call rests on the fitted dose curve; in most records, active means well fitted curve in the direction sought with a large enough effect; inconclusive means small, poorly fitted or top-dose-only effect, or another doubt; inactive means no such curve, though single readings can be large; an effect the other way counts as inactive or inconclusive. Bounds are passed on as bounds.

Assay [1] in a line: Cell Viability - SK-N-SH (AID 435; calls by dose curve; further: potency means the concentration at half of the fitted maximal effect). Conditions: SK-N-SH neuroblastoma cell viability qHTS. The method in brief:
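Human neuroblastoma line, 40 h exposure at 37 °C, ATP quantified via luciferase luminescence; DMSO and 100 uM tamoxifen define 0 and 100% inhibition for AC50 fitting.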
(Quantitative high-throughput screening tests each substance at several concentrations.)

The nature of assay [2]: Cell Viability - N2a (AID 540). Further: nearly all actives have a fitted effect of over 45% in size. Further: potency means the concentration at half of the fitted maximal effect.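 On activity change, negative = cytotoxicity: plate controls were DMSO alone for no effect and tamoxifen control for full effect.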 As to conditions: N2a mouse neuroblastoma cell viability; activity change, negative = cytotoxicity: at 92.2 µM (top of the series). The procedure, abridged: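 N2a mouse neuroblastoma, 1500 cells/well, 5 hr settle; compound 40 hr, 37 °C; CellTiter-Glo 20 min RT; luminescence; Hill-fit AC50.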
Assay [3] is described as follows: Cell Viability - H-4-II-E (AID 543). Further: nearly all actives have a fitted effect of over 35% in size. Further: potency means the concentration at half of the fitted maximal effect. The procedure, abridged: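 qHTS, rat hepatoma H-4-II-E, 1500 cells/well; 40 hr compound exposure, 37 °C; CellTiter-Glo ATP luminescence after 20 min RT; AC50 by standard Hill fit.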
Assay [4] can be described thus: Cell Viability - Renal Proximal Tubule (AID 545). Further: nearly all actives have a fitted effect of over 40% in size. Further: potency means the concentration at half of the fitted maximal effect.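 On activity change, negative = cytotoxicity: 0% = DMSO only and -100% = 100 µM tamoxifen.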 Conditions: renal proximal tubule cells viability, primary cells of rat origin; activity change, negative = cytotoxicity: at 91.7 µM (top of the series). The method in brief:
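In this qHTS format, normal rat kidney-derived proximal tubule cells in complete culture medium receive compound titrations, then sit 40 hours at 37 °C before luciferase-based ATP quantitation; potency is reported as AC50 from concentration-response curves.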

The nature of assay [5]: MultiTox-Fluor Cytotoxicity Assay - LYMP1-001 - Live Cells (AID 947). Further: potency means the concentration at half of the fitted maximal effect.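 On activity change, negative = cytotoxicity: 0% = DMSO only and full inhibition = tetraoctylammonium bromide control.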
Assay [6] can be described thus: Cell Viability - LYMP2-004 (AID 966).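 Further: cells exposed to compound for 24 h; nearly all actives have a fitted effect of over 65% in size.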 Further: potency means the concentration at half of the fitted maximal effect.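 On activity change, negative = cytotoxicity: plate controls were DMSO only for no effect and tetraoctylammonium bromide control for full effect.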 The method in brief:
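Luminescent ATP read-out (CellTiter-Glo, 30 min RT) after 24 hr compound exposure at 37 C; 2500 lymphoblastoid cells/well, complete medium. Decrease in ATP = cytotoxicity; AC50 from standard Hill model.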

A short description of assay [7]: Cell Viability - LYMP2-009 (AID 968).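 Further: cells exposed to compound for 24 h at 37 °C; nearly all actives have a fitted effect of over 55% in size.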 Further: potency means the concentration at half of the fitted maximal effect.
Assay [8] can be described thus: Cell Viability - LYMP2-015 (AID 971).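 Further: cells exposed to compound for 24 h; nearly all actives have a fitted effect of over 55% in size.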 Further: potency means the concentration at half of the fitted maximal effect. The procedure, abridged: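 qHTS cytotoxicity: 2500 cells/well, 5 hr 37 C, compound 24 hr 37 C, CellTiter-Glo 30 min RT, luminescence. Loss of ATP = toxicity; AC50 via standard Hill fit.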
Assay [9] is described as follows: Cell Viability - LYMP2-017 (AID 972).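 Further: cells exposed to compound for 24 hours at 37 °C; nearly all actives have a fitted effect of over 55% in size.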 Further: potency means the concentration at half of the fitted maximal effect. On activity change, negative = cytotoxicity: on the % scale 0 is the no-effect control and ±100 the full control effect. The procedure, abridged: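 Luminescent ATP read-out (CellTiter-Glo, 30 min RT) reports viable cell number. Cells: human lymphoblastoid line, 2500 per well, 5 hr preincubation, 24 hr compound exposure at 37 C. AC50 is derived from qHTS concentration-response data using the standard Hill model.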
The nature of assay [10]: Cell Viability - LYMP2-019 (AID 973).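 Further: cells exposed to compound for 24 h at 37 °C; nearly all actives have a fitted effect of over 55% in size.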 Further: potency means the concentration at half of the fitted maximal effect.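 On activity change, negative = cytotoxicity: 0% = DMSO alone and full effect = 92 µM tetraoctylammonium bromide.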 The method in brief: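 qHTS, 1536-well; 2500 cells/well; 5 hr pre-incubation, 24 hr compound exposure, 37 C; CellTiter-Glo added, 30 min RT; luminescence read; AC50 via standard Hill equation.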
The nature of assay [11]: Cell Viability - LYMP2-010 (AID 981). Further: potency means the concentration at half of the fitted maximal effect. The procedure, abridged:
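qHTS cytotoxicity, 1536-well: 2500 cells/well, 5 hr settle, 24 hr compound at 37 C, CellTiter-Glo 30 min RT, luminescence read. Decrease in ATP = toxicity; AC50 via standard Hill equation. Positive control tetraoctylammonium bromide.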

Assay [12] can be described thus: qHTS assay for small molecule disruptors of the mitochondrial membrane potential - 5 hr assay (AID 651755; calls by dose curve; further: nearly all actives have a fitted effect of over 40% in size; further: potency means the concentration at half of the fitted maximal effect). The method in brief: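 Seed HepG2 overnight, add compound, incubate 5 hr at 37C and 5% CO2, stain 30 min with Mito-MPS, then measure monomer (490/535 nm) and aggregate (540/590 nm) fluorescence.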
A short description of assay [13]: qHTS assay for small molecule agonists of the antioxidant response element (ARE) signaling pathway measured by Nrf2-dependant transcriptional activity (AID 720636; active means well fitted curve in the direction sought with a large enough effect in the repeat runs; an effect the other way counts as inactive or inconclusive; further: potency means the concentration at half of the fitted maximal effect). The procedure, abridged: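 Nrf2-dependent transcription is measured in ARE-luc HepG2 cells: compound is applied for 16 hr at 37 C after a 6 hr attachment period, and luciferase activity is quantified by luminescence using ONE-Glo.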

The target in assay [14] is Nuclear receptor subfamily 1 group I member 2 (Rattus norvegicus) (UniProt Q9R1A7). Nature of the assay: qHTS assay for small molecule activators of the rat pregnane X receptor (rPXR) signaling pathway (AID 651751; call rule not given here; further: 0% is about no effect). As to conditions: rPXR reporter cells, luciferase (One-Glo), 24 h.
Chain of Nuclear receptor subfamily 1 group I member 2 (Rattus norvegicus) (Q9R1A7 whole entry, looked up): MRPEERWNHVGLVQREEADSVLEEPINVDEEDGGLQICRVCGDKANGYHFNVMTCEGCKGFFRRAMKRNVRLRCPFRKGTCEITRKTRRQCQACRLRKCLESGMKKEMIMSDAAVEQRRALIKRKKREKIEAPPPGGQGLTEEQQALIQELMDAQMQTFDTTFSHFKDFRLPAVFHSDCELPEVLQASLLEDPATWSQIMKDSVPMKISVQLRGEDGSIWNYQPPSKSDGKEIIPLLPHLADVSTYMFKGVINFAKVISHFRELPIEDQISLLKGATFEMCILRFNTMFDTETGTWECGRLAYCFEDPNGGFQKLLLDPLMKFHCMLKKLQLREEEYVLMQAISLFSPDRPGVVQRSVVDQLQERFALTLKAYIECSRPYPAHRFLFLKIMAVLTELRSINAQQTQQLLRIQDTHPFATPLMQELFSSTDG
Assay [15] is described as follows: MultiTox-Fluor Cytotoxicity Assay - LYMP1-002 - Dead Cells (AID 960). Further: nearly all actives have a fitted effect of over 60% in size. Further: potency means the concentration at half of the fitted maximal effect. The procedure, abridged:
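Readout: fluorescence at 485/520 from cell-impermeant bis-AAF-R110 cleaved by proteases leaking from damaged cells. LYMP1-002 lymphoblastoid line, 16 hr compound treatment at 37 C, concentration-response in qHTS format; Hill-equation AC50 values.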

Assay [16] can be described thus: Cell Viability - LYMP1-003 - Assay at 40 hr (AID 964). Further: nearly all actives have a fitted effect of over 60% in size. Further: potency means the concentration at half of the fitted maximal effect. The method in brief:
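LYMP1-003 lymphoblastoid cells, 2500/well; 5 hr preincubation, 40 hr compound exposure, 37 C; CellTiter-Glo 30 min RT; luminescence; Hill-fit AC50. Positive control tetraoctylammonium bromide.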

Assay [17] can be described thus: qHTS assay for small molecule agonists of retinoid X receptor alpha signaling (AID 588544; calls by dose curve). Conditions: HEK293T RXRa-UAS-bla, beta-lactamase reporter, 18 h; 530 nm emission.
The target in assay [18] is Retinoic acid receptor RXR-alpha (Homo sapiens) (UniProt P19793). Described as above.
Chain of Retinoic acid receptor RXR-alpha (Homo sapiens) (P19793 whole entry, looked up): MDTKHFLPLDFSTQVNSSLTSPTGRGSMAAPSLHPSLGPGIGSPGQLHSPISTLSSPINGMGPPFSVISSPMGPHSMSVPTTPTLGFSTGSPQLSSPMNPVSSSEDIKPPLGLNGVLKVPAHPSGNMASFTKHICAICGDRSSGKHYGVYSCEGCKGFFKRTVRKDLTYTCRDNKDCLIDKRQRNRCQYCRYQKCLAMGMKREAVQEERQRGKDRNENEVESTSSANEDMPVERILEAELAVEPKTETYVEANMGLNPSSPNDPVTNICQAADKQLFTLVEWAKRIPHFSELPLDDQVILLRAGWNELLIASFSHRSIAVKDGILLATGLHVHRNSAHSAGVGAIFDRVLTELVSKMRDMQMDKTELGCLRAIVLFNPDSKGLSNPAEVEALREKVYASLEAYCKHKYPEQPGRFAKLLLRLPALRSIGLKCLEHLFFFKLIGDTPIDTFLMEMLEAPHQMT
Assay [19] concerns the target Thyroid hormone receptor beta (Homo sapiens) (UniProt P10828). As to the kind of experiment: qHTS assay for small molecule antagonists of thyroid hormone receptor beta signaling (AID 588547; active means well fitted inhibition curve with a large enough effect in the signal ratio, with a control signal flat, not every such curve was filed as active; the % refers to the signal ratio;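 further: cells stimulated with 0.4 nM T3 agonist during compound exposure; on the % scale 0 is the no-effect control and ±100 the full control effect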). As to conditions: TR-UAS-bla HEK293, beta-lactamase ratio, antagonist mode, 18 h. The method in brief: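 TR-UAS-bla GripTite HEK293 cells in 2% charcoal/dextran FBS medium were preincubated 4 h at 37 C, given compound (0.59 nM to 92 uM) plus 0.4 nM T3 (final) for 18 h, then CCF4 for 2 h at RT; Hill fit gave IC50.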

Assay [20] is described as follows: Cell Viability - LYMP2-001 (AID 921).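 Further: cells exposed to compound for 24 h at 37 °C; nearly all actives have a fitted effect of over 70% in size.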 Further: potency means the concentration at half of the fitted maximal effect. The method in brief:
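A lymphoblastoid cell line of human origin was treated with library compounds across a concentration series for 24 hours, and viable cell number was estimated from ATP-driven luciferase light output. Hill modeling gave AC50.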

Chain of Thyroid hormone receptor beta (Homo sapiens) (P10828 whole entry, looked up): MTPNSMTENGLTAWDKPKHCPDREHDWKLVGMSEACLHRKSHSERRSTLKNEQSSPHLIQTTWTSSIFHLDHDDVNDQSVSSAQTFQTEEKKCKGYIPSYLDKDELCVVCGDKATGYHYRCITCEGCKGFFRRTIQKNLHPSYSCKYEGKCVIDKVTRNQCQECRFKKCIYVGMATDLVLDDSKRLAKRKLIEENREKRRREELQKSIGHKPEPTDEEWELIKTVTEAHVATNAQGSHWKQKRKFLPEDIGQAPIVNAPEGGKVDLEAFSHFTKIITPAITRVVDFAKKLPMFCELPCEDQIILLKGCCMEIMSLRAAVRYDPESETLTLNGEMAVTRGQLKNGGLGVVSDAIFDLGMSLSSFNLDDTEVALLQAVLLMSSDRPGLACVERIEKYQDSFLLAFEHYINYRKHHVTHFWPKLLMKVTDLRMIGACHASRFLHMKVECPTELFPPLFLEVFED

Take `CC/C=C/C/C=C/C/C=C/CCCCCCCC(=O)OCC`: the Potency in assay [1] is > 92 µM (inactive); in [6], 31.6 µM (active); in assay [7], 39.8 µM (active); in assay [8] it was 39.8 µM (active); in [9], 31.6 µM (active); in [10], 39.8 µM (active). Also, the values for the Potency in assay [11] and in assay [13] were 25.1 µM (active) and 66.8 µM (active), respectively. Also, the activity change, negative = cytotoxicity in assay [2] is -12.6% (inactive). For the same compound, the Potency result in assay [3], in assay [4], in assay [5] and in assay [12] was “inactive” in each case. Moreover, the max response in assay [14] was 2.44% (inactive).

Turning to `Oc1cc2c(cc1O)[C@H]1c3ccc(O)c(O)c3OC[C@@]1(O)C2`, the activity change, negative = cytotoxicity in [2] was -91.8% (active). Also, the Potency in assay [5] was 50.1 µM (active); in assay [16] it was 39.8 µM (active); in assay [6], 31.6 µM (active); in assay [7] it was 39.8 µM (active); in assay [8] it was 25.1 µM (active); in assay [9], 31.6 µM (active). In addition, the Potency in [10] and in assay [11] was 39.8 µM (active) each time. The Potency result in assay [15], in assay [18] and in assay [12] was “inactive” throughout. The max response in [17] was 5.74%; in [14], -8.86% (inactive). Besides, the activity change % (negative = inhibition) in assay [19] is -14.1% (inactive).

With `C=C(C#N)C(=O)OCC`, in assay [1], the Potency is > 92 µM (inactive). In assay [2], the activity change, negative = cytotoxicity is -3.66% (inactive). Also, the Potency entry in assay [3], in [4], in assay [20], in assay [5], in assay [15] and in assay [16] was “inactive” each time. Further, the Potency entry in [7], in [8], in assay [9], in assay [10], in [11] and in assay [18] was “inactive” in each case. The Potency entry in assay [12] and in [13] was “inactive” throughout. In addition, the max response in assay [17] is 6.28%; in assay [14], -1.42% (inactive). The activity change % (negative = inhibition) in assay [19] is 4.82% (inactive).

For the compound `O=C=Nc1ccc(Cl)c(Cl)c1`, the results for the Potency in assay [2], in assay [3] and in assay [12] were 31.6 µM (active), 31.6 µM (active) and 5.96 µM (active), respectively. Further, the Potency entry in assay [15], in assay [6] and in assay [13] was “inactive” throughout.

Regarding `O=C1c2ccccc2C(=O)C1(O)O`, the activity change, negative = cytotoxicity in [2] was -94.6% (active). Besides, the Potency was 1.58 µM (active) in [4] and 50.1 µM (active) in [6]. The Potency entry in assay [15], in [16], in assay [7], in [9], in assay [18] and in [12] was “inactive” in each case. Also, the Potency result in [13] was “inactive”. The max response in [17] is 5.07%; in [14], 1% (inactive). The activity change % (negative = inhibition) in assay [19] is -4.45% (inactive).

As to `CN(C)c1ccc(C(=N)c2ccc(N(C)C)cc2)cc1`, the Potency is 31.6 µM (active) in [2], 12.6 µM (active) in assay [3], 31.6 µM (active) in [20] and 15.8 µM (active) in [15]. Besides, the activity change % (negative = inhibition) in assay [19] is -25.2% (inactive).

In the case of `O=[N+]([O-])c1cc(N(CCO)CCO)ccc1NCCO`, the Potency entry in assay [20], in [5], in assay [15], in [7], in assay [8] and in [11] was “inactive” in each case. The Potency result in [18] and in assay [13] was “inactive” in each case. The max response in assay [17] is 7.09% and -3.73%; in assay [14], -6.76% (inactive) and -5.03% (inactive). Also, the activity change % (negative = inhibition) in [19] is 14.2% (inactive) and 12% (inactive).

Consider `O=Nc1ccc(Nc2ccccc2)cc1`, for which the Potency in assay [1] is 11.5 µM (active); in assay [3], 31.6 µM (active). Besides, the activity change, negative = cytotoxicity in assay [2] is -115% (active). Further, the Potency entry in assay [12] was “inactive”.

Take `Cc1cc(-c2ccc(N=Nc3cc(S(=O)(=O)O)c4ccccc4c3N)c(C)c2)ccc1N=Nc1cc(S(=O)(=O)O)c2ccccc2c1N`: the Potency entry in assay [5], in assay [6], in [10], in [18] and in assay [13] was “inactive” in each case. In addition, the max response in [17] was -22%; in assay [14], -3.26% (inactive). Further, the activity change % (negative = inhibition) in assay [19] is -25.1% (inactive).

`O=[N+]([O-])c1cc(Cl)c(Cl)c(Cl)c1Cl`: the activity change, negative = cytotoxicity in [2] is -28% (inactive). Further, the Potency result in assay [4], in [20] and in [12] was “inactive” each time. For the same compound, the Potency was 25.1 µM (active) in [15] and 37.6 µM (active) in [13]. Moreover, in [19], the activity change % (negative = inhibition) is 1.99% (inactive). Further, in [14], the max response is 0.233% (inactive).
